The record followed here is the supplement of paper PMC3414501.

Experiment [1] relates to S. cerevisiae SK1 pCDA2-eGFP (USY613), sporulating. Briefly: CDA2-GFP sporulation assay sensitivity score (z-score vs DMSO controls); higher = stronger inhibition of sporulation, active = hit call of the paper.
The test system of experiment [2] is S. cerevisiae NKY1551 his4x/his4B, sporulating. The experiment is described as follows: HIS4 meiotic recombination assay sensitivity score (z-score vs DMSO controls); higher = stronger inhibition of sporulation/recombination, active = hit call of the paper.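 Also: active if sensitivity score above 5.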
In experiment [3] the test system is S. cerevisiae AD1-9 (efflux-pump deficient), vegetative growth in YPD. The experiment is described as follows: growth sensitivity score (doubling time z-score vs DMSO controls); higher = slower growth, strongly negative scores also mark growth inhibition (complete suppression), active = hit call of the paper. A digest of the protocol:
(§1)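 Rich medium in microtiter plates was seeded with Saccharomyces cerevisiae strains BY4741 and AD1-9 at an OD600 of 0.065, and compounds were added as a 1:100 dilution of DMSO stock. A Tecan GENios reader recorded optical density every 15 min for 24 hours, with eight solvent-only wells in each experiment. Average doubling time was the time to reach a set generation point divided by generation number. The growth sensitivity score was the compound mean minus the solvent-only mean, divided by the solvent-only standard deviation.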

Experiment [4] deals with S. cerevisiae BY4741 (wild-type), vegetative growth in YPD. The description is as above. A digest of the protocol:
as §1

Each structure is given as a SMILES string. Counter-ions that a name gives are not always drawn.
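For CDA2-GFP sporulation assay sensitivity score (z-score vs DMSO controls) in this document: active if sensitivity score above 5.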

For `NC(=O)c1cccnc1` [Nicotinamide] (stock concentration (mM, diluted 1:100): 10), the “CDA2-GFP sporulation assay sensitivity score” value in experiment [1] was 4.17 (inactive). The “HIS4 meiotic recombination assay sensitivity score” value in experiment [2] is 0.03 (inactive). The growth sensitivity score is -0.97 (inactive) in experiment [3] and -0.49 (inactive) in experiment [4].
As for `Nc1c2c(nc3ccccc13)CCCC2` [Tacrine hydrochloride] (stock concentration (mM, diluted 1:100): 9), in experiment [1], the “CDA2-GFP sporulation assay sensitivity score” value is 10.2 (active). The “HIS4 meiotic recombination assay sensitivity score” value in experiment [2] is -2.37 (inactive). Besides, the growth sensitivity score in experiment [3] is -5.79; in experiment [4] it was 2.93 (active).
For `C[C@]12CCC(=O)C=C1CC[C@@H]1[C@@H]2C(=O)C[C@@]2(C)[C@H]1CC[C@]2(O)C(=O)CO` [Cortisone] (stock concentration (mM, diluted 1:100): 10), the “CDA2-GFP sporulation assay sensitivity score” value in experiment [1] was 2.53 (inactive). The “HIS4 meiotic recombination assay sensitivity score” value in experiment [2] is -0.95 (inactive). Further, the growth sensitivity score in experiment [3] is 0.78 (inactive); in experiment [4] it was -0.57 (inactive).
As to `Clc1ccccc1C(c1ccccc1)(c1ccccc1)n1ccnc1` [Clotrimazole] (stock concentration (mM, diluted 1:100): 10), the “CDA2-GFP sporulation assay sensitivity score” value in experiment [1] is 3.7 (inactive). The “HIS4 meiotic recombination assay sensitivity score” value in experiment [2] is -0.98 (inactive). The growth sensitivity score in experiment [3] was 2.49 (active); in experiment [4], 62.8 (active).
As to `CC(C(=O)O)c1ccc(-c2ccccc2)c(F)c1` (centres undefined) [Flurbiprofen] (stock concentration (mM, diluted 1:100): 11.4), the “CDA2-GFP sporulation assay sensitivity score” value in experiment [1] was -0.22 (inactive). Moreover, the “HIS4 meiotic recombination assay sensitivity score” value in experiment [2] was -0.16 (inactive). In addition, the growth sensitivity score in experiment [3] is 0.77 (inactive); in experiment [4] it was 0.01 (inactive).
On to `O=C(O)CCc1nc(-c2ccccc2)c(-c2ccccc2)o1` [Oxaprozin] (stock concentration (mM, diluted 1:100): 10), for which the “CDA2-GFP sporulation assay sensitivity score” value in experiment [1] was -0.84 (inactive). The “HIS4 meiotic recombination assay sensitivity score” value in experiment [2] is -0.23 (inactive). Besides, the growth sensitivity score in experiment [3] is 5.72 (active); in experiment [4], 0.61 (inactive).
